# From PubChem BioAssay (Tox21)
# “And” between values parts separate entries of the source, which are not always exact repeats. Equal values may be shown once. Results filed as inconclusive are left out. Values without a mark were called inactive. The source made the active and inactive calls. Calls come from the whole dose curve; as a rule, active = well fitted inhibition curve with a large enough effect in the repeat runs; inconclusive = weak or mixed curves, or effect the other way; inactive = no such curve, though single readings can be large or run the other way.
# Assay: qHTS assay to identify small molecule antagonists of the retinoic acid receptor (RAR) signaling pathway (AID 1159552; note: nearly all actives have a fitted effect of over 50% in size)
# Details: C3RL4 RARE luciferase reporter, retinol-stimulated, 6 h; series mostly up to 92.4 µM; activity, negative = inhibition: at the top concentration
# Description: National Center for Advancing Translational Sciences [NCATS]
# NIH Chemical Genomics Center [NCGC]
# U.S. Environmental Protection Agency [EPA]
# National Institutes of Environmental Health Sciences [NIEHS]
# National Toxicology Program [NTP]
# U.S. Food and Drug Administration [FDA]
# All-trans Retinoic acid (atRA) is the potent natural metabolite of retinol and plays an important role in normal embryonic development and maintenance of cellular phenotype in adult animals. atRA is the activating ligand for the retinoic acid receptors (RARs) which form heterodimers with retinoid X receptors (RXRs) on the retinoic acid response element (RARE). Through activation of the RAR/RXRs nuclear receptors, atRA regulates the transcription of a large number of protein-coding genes and regulatory RNAs. Intracellular levels of atRA are controlled by the retinol signaling pathway (RSP) that regulates the biosynthesis and catabolism of atRA to maintain physiological levels. Chemicals that interfere with the RSP can cause abnormal intracellular levels of atRA and therefore are potential developmental toxicants. To assess compounds for the potential adverse effect on embryonic development through interfering with retinol signaling, a cell-based RARE luciferase reporter gene assay was used. C3RL4 cell line (OARSA/CFSAN/FDA, Laurel, MD) was used to screen Tox21 10K compound library for identifying inhibitors of the RSP.
# Tox21 Assay Protocol Summary:
# C3RL4 cells were seeded at 1,000/well in 4 uL of assay medium into white solid 1,536-well tissue culture plates (Greiner Bio-One North America Inc. Monroe, NC) using a Multidrop Combi (Thermo Scientific, Waltham, MA) dispenser. After incubation at 37 C and 5% CO2 for an overnight, 23 nL of compounds dissolved in DMSO, positive control or DMSO only were transferred by a Pintool station (Kalypsys, San Diego, CA). One ul of 1 uM (final concentration) of Retinol was added right after the compound addition by using a Flying Reagent Dispenser (FRD) (Aurora Discovery, San Diego, CA). After 6 hr incubation at 37 C and 5% CO2, 5 uL of Amplite Luciferase reagent (AAT Bioquest Inc. Sunnyvale, CA) was added to each assay plate using an FRD. Luminescence was quantified on a ViewLux plate reader (PerkinElmer, Waltham, MA) after 30 min incubation at room temperature.
# % is set by controls: 0 for no effect and ±100 for the full control effect; potency is the fitted concentration of half-maximal effect.
SMILES,"activity, negative = inhibition",Potency
C[n+]1ccn(Cc2ccccc2)c1,-16.5%,–
O=C(OCC(COC(=O)c1ccccc1)(COC(=O)c1ccccc1)COC(=O)c1ccccc1)c1ccccc1,22.9%,–
CCCCCCCC/C=C/CCCCCCCC1=NCCN1CCO,–,61.1 µM (active)
CC(=O)SC[C@@H](Cc1ccccc1)C(=O)NCC(=O)OCc1ccccc1,2.71% [at 42.5 µM],–
NNc1nc(-c2ccccc2)cs1,76.8%,–
C[n+]1cc2c3c(ccc2c2ccc4cc5c(cc4c21)OCO5)OCO3,–,1.83 µM (active)
Nc1cc(C(F)(F)F)ccc1S,–,6.68 µM (active)
CC(C)OC(=O)c1cc2c(OCC(O)CNC(C)(C)C)cccc2[nH]1 (stereo not given),-12.5% [at 42.5 µM],–
N#CC1(c2ccc(F)cc2)CCC(=O)CC1,8.22% [at 42.5 µM],–
CCCCCCCCCCn1cc[n+](CCCCCCCCCC)c1C,–,24.4 µM (active)
Clc1ccc2nsnc2c1NC1=NCCN1,15.6% [at 42.5 µM],–
O=Cc1cc(O)ccc1Br,-2.54%,–
Cc1[nH]nc2c1N=C(c1ccccc1Cl)c1cc([N+](=O)[O-])ccc1N2,–,30.6 µM (active)
OC1(c2ccc(Cl)c(C(F)(F)F)c2)CCN(CCCC(c2ccc(F)cc2)c2ccc(F)cc2)CC1,–,26.6 µM (active)
O=C1Cc2cc(CCN3CCN(c4nsc5ccccc45)CC3)c(Cl)cc2N1,-17.8% [at 42.5 µM],–
O=c1[nH]sc2ccccc12,–,17.2 µM (active)
CC(C)(C)CC(C)(C)c1ccc(OCCOCC[N+](C)(C)Cc2ccccc2)cc1,–,43.2 µM (active) and 29.8 µM (active)
C=CC(=O)OCC(CO)(COCC(COC(=O)C=C)(COC(=O)C=C)COC(=O)C=C)COC(=O)C=C,–,7.6 µM (active)
Cc1cc(O)c(C(C)(C)C)cc1Sc1cc(C(C)(C)C)c(O)cc1C,-118%,–
Oc1c(Cl)cc(Cl)c2cccnc12,41.8% [at 42.5 µM],–

SMILES,"activity, negative = inhibition",Potency
CC(C)(C)c1ccc(C(=O)O)cc1,5.74%,–
O=C(Nc1cccc(C(F)(F)F)c1)c1cc(Br)cc(Br)c1O,-23.9%,–
CCCCCOC(=O)CCCC,15.8%,–
CCc1cc(Cc2cc(CC)c(N)c(CC)c2)cc(CC)c1N,-20.6%,–
OCCN1CCN(CC/C=C2/c3ccccc3Sc3ccc(C(F)(F)F)cc32)CC1,–,26.6 µM (active)
CN1CCN(CCC(=O)N2c3ccccc3Sc3ccc(C(F)(F)F)cc32)CC1,–,29.8 µM (active)
CCc1oc2ccccc2c1C(=O)c1cc(Br)c(O)c(Br)c1,-6.61% [at 42.5 µM],–
Cc1ccc(-n2nc(C(C)(C)C)cc2NC(=O)Nc2ccc(OCCN3CCOCC3)c3ccccc23)cc1,33% [at 42.5 µM],–
CCOc1nc2cccc(C(=O)OC(C)OC(=O)OC3CCCCC3)c2n1Cc1ccc(-c2ccccc2-c2nn[nH]n2)cc1 (stereo not given),–,48.5 µM (active)
CCCC1O[C@@H]2C[C@H]3[C@@H]4CCC5=CC(=O)C=C[C@]5(C)[C@H]4[C@@H](O)C[C@]3(C)[C@]2(C(=O)CO)O1 (stereo not given in full),–,48.6 µM (active)
CCC1OCC(COc2ccc(Oc3ccccc3)cc2)O1 (stereo not given),-5.13%,–
O=C(c1ccc(O)cc1O)c1ccc(O)cc1O,–,inactive
O=C(O)c1ccc(Cl)c(Cl)c1,-9.08%,–
CCc1cc(SCc2sc(-c3ccc(C(F)(F)F)cc3)nc2CN2CCN(c3ccc(OC)cc3)CC2)ccc1OCC(=O)O,–,61.1 µM (active)
Cc1cc2c(cc1C(F)(F)F)N(C(=O)Nc1ccc(Oc3cccnc3C)nc1)CC2,27.7%,–
CC[C@H]1O[C@]2(CC[C@@H]1C)C[C@@H]1C[C@@H](C/C=C(\C)C[C@@H](C)/C=C/C=C3\CO[C@@H]4[C@H](O)C(C)=C[C@@H](C(=O)O1)[C@]34O)O2,–,42.9 µM (active)
CSc1ccc(C(=O)c2[nH]c(=O)[nH]c2C)cc1,1.34% [at 42.5 µM],–
Cc1cc(CCN2CCN(c3nsc4ccccc34)CC2)cc2c1NC(=O)CC2(C)C,–,30.6 µM (active)
CCCCCCCCCCCCCCCS(=O)(=O)Oc1ccccc1,-10.1% [at 42.5 µM],–
CCCCCCCCOC(=O)c1ccc(O)cc1,–,inactive
